Experimental findings from PubChem BioAssay (EPA / NIEHS) are described below.

Results filed as inconclusive are left out. Activity calls are given as the source filed them. The calls were made as follows, unless noted: active = hit-call score of the fitted dose curve at least 0.9, where 1 is the maximum; inconclusive = response in the unintended direction; inactive = score below 0.9.

Sequence of Nuclear receptor subfamily 4 group A member 2 (Homo sapiens) (P43354 whole entry, looked up): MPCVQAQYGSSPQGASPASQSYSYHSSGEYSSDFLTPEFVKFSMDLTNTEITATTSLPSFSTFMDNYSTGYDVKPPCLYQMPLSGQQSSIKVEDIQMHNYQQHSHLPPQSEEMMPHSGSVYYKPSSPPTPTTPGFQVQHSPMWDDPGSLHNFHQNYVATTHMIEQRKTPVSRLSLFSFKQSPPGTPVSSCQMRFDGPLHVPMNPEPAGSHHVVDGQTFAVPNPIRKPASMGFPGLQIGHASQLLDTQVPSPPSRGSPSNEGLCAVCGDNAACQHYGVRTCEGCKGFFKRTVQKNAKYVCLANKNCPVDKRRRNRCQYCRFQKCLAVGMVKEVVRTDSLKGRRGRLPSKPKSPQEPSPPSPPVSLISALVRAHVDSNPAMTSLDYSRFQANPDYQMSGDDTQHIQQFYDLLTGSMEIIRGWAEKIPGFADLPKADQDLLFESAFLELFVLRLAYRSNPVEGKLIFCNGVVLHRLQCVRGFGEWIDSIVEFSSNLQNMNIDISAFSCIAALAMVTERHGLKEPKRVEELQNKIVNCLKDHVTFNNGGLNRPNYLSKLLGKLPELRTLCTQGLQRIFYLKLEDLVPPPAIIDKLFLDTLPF

System in the first test: not listed separately
Description: ATG_M_32_TRANS: Attagene TRANS-FACTORIAL HepG2 Assay for M32 Transcription Factor (Internal Marker) (AID 2282984).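 Also: transcript level of a background control reporter unit measured by RT-PCR and capillary electrophoresis.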 Particulars: HepG2 Attagene TRANS M32 internal marker reporter. In outline:
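Capillary electrophoresis of 6-FAM-labelled reporter fragments gives the signal; data fitted for gain over DMSO negative control. Source: HepG2 cells bearing transient multiple reporter transcription units, 24 h exposure.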
Take `CC1OC1C1CCC2(C)OC2C1` (configuration not stated): the compound was called inactive.

`CC1(C)O[C@@H]2C[C@H]3[C@@H]4C[C@H](F)C5=CC(=O)C=C[C@]5(C)[C@@]4(F)[C@@H](O)C[C@]3(C)[C@]2(C(=O)CO)O1`: the call was inactive.

Consider `CCOC(=O)Cc1cccc2ccccc12`, for which the compound was classed as inactive.

Turning to `C=C(C)C(=O)OCCO`, the call was inactive.

For the compound `C=CC=CC=CCCCCC`, the compound was classed as inactive.

As for `CCCCC/C=C\CCC=O`, the call was inactive.

Take `Nc1ccc(N=Nc2ccccc2)c(N)n1`: the call was inactive.

For `C=CC(C)(CCC=C(C)C)OC(=O)CC(C)C` (configuration not stated), the compound was called inactive.

As for `CC(C)(C)c1ccc(N)cc1`, the result was inactive.

Consider `O=C(c1ccccc1)c1ccc(O)c(O)c1O`, for which the outcome was inactive.

As for `Nc1ccc2cc3ccccc3cc2c1`, the outcome was inactive.

Consider `CNC(=S)NN`, for which the call was inactive.

Regarding `O=C(O)CCCC[C@@H]1SC[C@@H]2NC(=O)N[C@@H]21`, the call was inactive.

Consider `CCCOC(=O)CCCCC(=O)OCCC`, for which the compound was classed as inactive.

Consider `C=C(C)CCO`, for which the result was inactive.

With `C=C[Si](C)(C)O[Si](C)(C)C=C`, the result was inactive.

On to `CCCCCCCCCCCCCCCCCC#N`, for which the compound was called inactive.

As to `CC(C)(C)C1CCCCC1=O` (configuration not stated), the call was inactive.

For the compound `CC1(C)O[C@@H]2C[C@H]3[C@@H]4C[C@H](F)C5=CC(=O)CC[C@]5(C)[C@H]4[C@@H](O)C[C@]3(C)[C@]2(C(=O)CO)O1`, the compound was called inactive.

Regarding `O=C1c2ccccc2C(=O)C1c1nc2ccccc2c(Br)c1O`, the result was inactive.

`CC=CC(=O)N(CC)c1ccccc1C`: the result was inactive.

With `CC(=O)OCC(=O)[C@@]12N=C(C)O[C@@H]1C[C@H]1[C@@H]3CCC4=CC(=O)C=C[C@]4(C)[C@H]3[C@@H](O)C[C@@]12C`, the outcome was inactive.

Take `CCC(C)OC(=O)c1ccc(O)cc1` (configuration not stated): the outcome was inactive.

Regarding `CCCCCCCCCCCCCCCC(=O)OCC`, the compound was called inactive.

As to `O=c1[nH]nc(-c2ccc([N+](=O)[O-])o2)o1`, the compound was called inactive.

Regarding `CCCCCC/C=C/C=O`, the compound was classed as inactive.

Take `C=C(C)c1cccc(C(C)(C)N=C=O)c1`: the outcome was inactive.

Another test addresses Nuclear receptor subfamily 4 group A member 2 (Homo sapiens) (UniProt P43354). Description: ATG_NURR1_TRANS: Attagene TRANS-FACTORIAL HepG2 Assay for human Nuclear Receptor Related Protein 1 (NURR1) (AID 2282985). The settings on record: HepG2 Attagene TRANS reporter, mRNA readout. In outline: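 HepG2 / transient MRTU transfection / 24 h compound exposure / RT-PCR + CE fluorescence of reporter mRNA / gain-of-signal vs DMSO.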
Regarding `CC1OC1C1CCC2(C)OC2C1` (configuration not stated), the outcome was inactive.

As for `c1ccc(-c2ccccn2)nc1`, the compound was classed as inactive.

On to `CC(=O)OC1C2(C)CCC(C2)C1(C)C` (configuration not stated), for which the compound was called inactive.

`CCCCCCCOC(=O)CCC`: the result was inactive.

Take `C=C(C)C(=O)OCCO`: the compound was classed as inactive.

With `C=CC=CC=CCCCCC`, the result was inactive.

Take `CC(=O)[C@H]1[C@H](C#N)C[C@H]2[C@@H]3CC=C4C[C@@H](O)CC[C@]4(C)[C@H]3CC[C@@]21C`: the compound was classed as inactive.

As to `CCCCC/C=C\CCC=O`, the call was inactive.

As to `C=CC(C)(CCC=C(C)C)OC(=O)CC(C)C` (configuration not stated), the outcome was inactive.

For `CC(C)(C)c1ccc(N)cc1`, the call was inactive.

As to `Cc1ccc([N+](=O)[O-])cc1S(=O)(=O)O`, the compound was called inactive.

On to `CNC(=S)NN`, for which the compound was called inactive.

For `CCCOC(=O)CCCCC(=O)OCCC`, the result was inactive.

Take `C=C(C)CCO`: the compound was classed as inactive.

With `C=C[Si](C)(C)O[Si](C)(C)C=C`, the call was inactive.

For `CC1(C)O[C@@H]2C[C@H]3[C@@H]4C[C@H](F)C5=CC(=O)CC[C@]5(C)[C@H]4[C@@H](O)C[C@]3(C)[C@]2(C(=O)CO)O1`, the compound was called inactive.

`O=C1c2ccccc2C(=O)C1c1nc2ccccc2c(Br)c1O`: the compound was classed as inactive.

As for `O=C(Nc1ccccc1)c1ccccc1O`, the compound was called inactive.

In the case of `CC(=O)OCC(=O)[C@@]12N=C(C)O[C@@H]1C[C@H]1[C@@H]3CCC4=CC(=O)C=C[C@]4(C)[C@H]3[C@@H](O)C[C@@]12C`, the AC50 is 17.1 µM (active).

For the compound `CCC(C)OC(=O)c1ccc(O)cc1` (configuration not stated), the compound was called inactive.

With `CCCCCCCCCCCCCCCC(=O)OCC`, the outcome was inactive.

Take `O=c1cc(-c2ccccc2)oc2ccccc12`: the outcome was inactive.

Take `O=C1CCCN1CCO`: the compound was called inactive.

The target in the next test is Transcriptional activator Myb (Homo sapiens) (UniProt P10242). Briefly: ATG_Myb_CIS: Attagene CIS-FACTORIAL HepG2 Assay for human Myeloblastosis (Myb) Proto-Oncogene Transcription Factor (AID 2282986; active = hit-call score of the fitted dose curve at least 0.9, where 1 is the maximum; inactive = score below 0.9). Particulars: HepG2 Attagene CIS-FACTORIAL Myb reporter transcription; actives raise or lower the signal. The method, boiled down: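 Reporter mRNA is quantified by RT-PCR and capillary electrophoresis 24 h after dosing HepG2 cells transfected with cis-regulated reporter units, which track endogenous transcription factor activity. Gain and loss of signal are fitted versus DMSO baseline.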
Sequence of Transcriptional activator Myb (Homo sapiens) (P10242 whole entry, looked up): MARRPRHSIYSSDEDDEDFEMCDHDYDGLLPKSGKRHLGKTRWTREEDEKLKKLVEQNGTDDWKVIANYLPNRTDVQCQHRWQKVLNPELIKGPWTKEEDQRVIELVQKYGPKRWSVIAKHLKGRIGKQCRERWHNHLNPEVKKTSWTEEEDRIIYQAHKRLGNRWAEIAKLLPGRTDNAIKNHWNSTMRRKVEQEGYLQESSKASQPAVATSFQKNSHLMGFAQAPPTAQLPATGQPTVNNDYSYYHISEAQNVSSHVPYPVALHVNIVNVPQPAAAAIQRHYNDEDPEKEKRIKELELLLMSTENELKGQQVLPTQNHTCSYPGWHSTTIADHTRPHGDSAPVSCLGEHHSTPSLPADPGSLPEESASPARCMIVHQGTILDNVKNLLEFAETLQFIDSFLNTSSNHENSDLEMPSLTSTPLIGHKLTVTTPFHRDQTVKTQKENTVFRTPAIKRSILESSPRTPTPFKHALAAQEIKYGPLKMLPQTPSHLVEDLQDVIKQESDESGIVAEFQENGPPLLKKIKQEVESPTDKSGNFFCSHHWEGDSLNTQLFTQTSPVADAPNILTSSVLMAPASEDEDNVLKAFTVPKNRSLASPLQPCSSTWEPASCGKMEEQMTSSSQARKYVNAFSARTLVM
Turning to `CC1OC1C1CCC2(C)OC2C1` (configuration not stated), the compound was called inactive.

With `c1ccc(-c2ccccn2)nc1`, the compound was called inactive.

`CC1(C)O[C@@H]2C[C@H]3[C@@H]4C[C@H](F)C5=CC(=O)C=C[C@]5(C)[C@@]4(F)[C@@H](O)C[C@]3(C)[C@]2(C(=O)CO)O1`: the compound was called inactive.

On to `CC(=O)OC1C2(C)CCC(C2)C1(C)C` (configuration not stated), for which the compound was classed as inactive.

On to `CCCCCCCOC(=O)CCC`, for which the compound was called inactive.

Consider `CCOC(=O)Cc1cccc2ccccc12`, for which the compound was called inactive.

On to `C=C(C)C(=O)OCCO`, for which the outcome was inactive.

In the case of `C=CC=CC=CCCCCC`, the compound was classed as inactive.

With `CC(=O)OCCC1CCCCC1`, the result was inactive.

For the compound `CCCCC/C=C\CCC=O`, the outcome was inactive.

Regarding `Nc1ccc(N=Nc2ccccc2)c(N)n1`, the result was inactive.

On to `C=CC(C)(CCC=C(C)C)OC(=O)CC(C)C` (configuration not stated), for which the outcome was inactive.

Take `CC(C)(C)c1ccc(N)cc1`: the compound was classed as inactive.

`O=C(c1ccccc1)c1ccc(O)c(O)c1O`: the compound was called inactive.

With `CN(C)CCCN(C)C`, the call was inactive.

In the case of `Cc1ccc([N+](=O)[O-])cc1S(=O)(=O)O`, the AC50 was 191 µM (active).

On to `COc1cc(NC(=O)CC(C)=O)c(OC)cc1Cl`, for which the compound was called inactive.

For `CNC(=S)NN`, the outcome was inactive.

In the case of `O=C(O)CCCC[C@@H]1SC[C@@H]2NC(=O)N[C@@H]21`, the compound was called inactive.

Turning to `CCCOC(=O)CCCCC(=O)OCCC`, the call was inactive.

Turning to `CCCCCCCCCCCCCCCCCC#N`, the compound was classed as inactive.

As for `CC(C)(C)C1CCCCC1=O` (configuration not stated), the compound was classed as inactive.

With `C[C@]12CCC(=O)C=C1CC[C@@H]1[C@@H]2C(=O)C[C@@]2(C)[C@H]1CC[C@]2(O)C(=O)CO`, the compound was classed as inactive.

`CC=CC(=O)N(CC)c1ccccc1C`: the call was inactive.

For the compound `CC(=O)OCC(=O)[C@@]12N=C(C)O[C@@H]1C[C@H]1[C@@H]3CCC4=CC(=O)C=C[C@]4(C)[C@H]3[C@@H](O)C[C@@]12C`, the compound was classed as inactive.

For the compound `CCC(C)OC(=O)c1ccc(O)cc1` (configuration not stated), the result was inactive.

As to `CCCCCCCCCCCCCCCC(=O)OCC`, the call was inactive.

For `O=c1cc(-c2ccccc2)oc2ccccc12`, the result was inactive.

Consider `CC(=O)NS(=O)(=O)c1ccc(N)cc1`, for which the outcome was inactive.

As to `CCCCCC/C=C/C=O`, the compound was called inactive.

For the compound `O=C1CCCN1CCO`, the result was inactive.

In the case of `C=C(C)c1cccc(C(C)(C)N=C=O)c1`, the result was inactive.
